The results in this text go back to article PMC7826789 (International Journal of Molecular Sciences, 2021).

Regarding `Cc1cc(NC(=O)c2cccc(NC(=O)/C=C/CN(C)C)c2)ccc1Nc1nccc(-c2cccnc2)n1` [JNK-IN-7], the Kinases covered entry with JNK3 is given as “JNK3”.
Consider `O=C(O)/C=C/C(=O)O.OCCCNc1nccc(-c2c(-c3ccc(F)cc3)nn3cc(C(F)(F)F)ccc23)n1` [GW569293E], for which the Kinases covered result with LATS1 is “LATS1”.
Regarding `COc1cc(-c2cncc(-c3cnn(C4CCNCC4)c3)c2)cc(OC)c1OC` [K05908], the Kinases covered result in the assay with LCK is recorded as “LCK”.
On to `COc1cc2ncnc(Nc3cccc(Cl)c3F)c2cc1O[C@H]1CC[C@H]([C@@H]2NCCNC2=O)CC1` [BI00133844], for which the Kinases covered entry is “LCK” in the assay with LCK and “LYN” in the assay with LYN.
Turning to `CCCCN(Cc1ccccc1)C(=O)c1ccc(S(=O)(=O)Nc2ccccc2)cc1` [TH257], the Kinases covered result with LIMK2 is “LIMK2”.
In the case of `COc1cc2ncnc(Nc3ccc(F)c(Cl)c3)c2cc1O[C@H]1CC[C@H](N)CC1` [BIBW3133BS], the Kinases covered result in the assay on LOK is given as “LOK”.
`Nc1nccc(-c2c(-c3ccc(F)cc3)ncn2CCCN2CCOCC2)n1` [SB-216385]: the Kinases covered entry in the assay with MAP2K3 is recorded as “MAP2K3”.
